Screening data: PubChem BioAssay, Broad Institute
TRPM1 prom inh – reduces MITF-dependent TRPM1 promoter luciferase signal; SK-MEL-5 TRPM1 promoter luciferase, 24 h; inhibition, % at 12.5 µM; 330,000 compounds, 0.83% hits; AID 488899;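 active = mean inhibition across replicates of 60% or more, whatever share of single replicates reaches that level; inconclusive = some that reach 60%, reason not given; inactive = mean inhibition across replicates below 60%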
esBAF inh – inhibitors of esBAF chromatin remodeling in mouse ES cells; Bmi1-luciferase knock-in reporter, 24 h; 100% = twice the neutral-well signal; reporter increase, % at 12.5 µM; 350,000 compounds, 2% hits; in the data active = activation above about 40%; inconclusive = no clear call, values can overlap the other calls;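 note: 0% = median of the plate's neutral control wells and 100% = double that signal; a rise in the Bmi1 reporter signal indicates esBAF inhibition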
EWS-Fli block – blocks EWS/Fli oncoprotein-driven transcription; A673 NR0B1-luciferase reporter, viability-normalised; inhibition, % at 12.6 µM; 350,000 compounds, 0.67% hits;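 active = mean inhibition of at least 50% after viability correction, with every replicate also passing that limit; inconclusive = mean reaches 50% but only one of two replicates passes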;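 note: firefly luciferase signal divided by Alamar Blue viability fluorescence both relative to DMSO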
PAX8 reporter – PAX8 transcriptional activity inhibition; AID 652154; 360,000 compounds, 1.2% hits; inhibition, % at 12.6 µM; RMG-I TPO-luciferase reporter, SteadyGlo, 24 h;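 active = mean replicate inhibition at least 60% with every replicate also reaching 60%; inconclusive = only one of the two criteria is met; inactive = mean below 60% and not all replicates reaching 60%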;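 note: luciferase light reporting Pax8 driven TPO promoter activity; plate controls were median of neutral control wells for no effect and mitoxantrone controls for full effect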
MITF act – MITF TRPM1 promoter activation in melanoma cells; AID 588334; activation, % at 12.5 µM; 300,000 compounds, 0.75% hits; SK-MEL-5 TRPM1-promoter luciferase, 24 h; % of positive control, neutral wells = 0;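 active = mean activation of at least 80% with every replicate also reaching 80%; inconclusive = mean reaches 80% but some replicate falls short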;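 note: 0% = neutral control wells and 100% = parthenolide positive control wells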
Wnt act – activates Wnt/beta-catenin signaling in a reporter cell assay | activation, % at 9.35 µM | activator, plate reader | 300,000 compounds, 1.2% hits | AID 743398; in the data active = activation above about 30%, passing the limit was not always enough; inconclusive = no clear call, values can overlap the other calls;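 note: 0% = neutral control wells and 100% = positive control wells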
Numbers without * were called inactive; ? = inconclusive; . = not tested or not shown. Most compounds without a hit are left out; they make up all but 4% or so of the library.

SMILES	TRPM1 prom inh	esBAF inh	EWS-Fli block	PAX8 reporter	MITF act	Wnt act
Cc1ccccc1OCc1nnc2c3cnn(C)c3ncn12	-96	54*	.	.	90*	.
CCC(=O)c1ccc(OCc2ccccc2)c(OC)c1	-76	95*	.	.	101*	.
COc1ccccc1C(=O)N1C[C@H]2[C@@H](c3ccccc31)[C@@H](CO)N2Cc1ccc(F)cc1	.	-1	10	19	.	.
Clc1ccc2nc(-c3ccc(Cl)nc3)[nH]c2c1	-36	58*	-217	-147	42	-1
CC1=C(C(=O)Nc2ccccn2)C(c2ccccc2Cl)NC(=S)N1 (centres undefined)	-27	66*	-60	5	26	22
O=C(CCC(=O)c1ccccc1)NCCc1c[nH]c2ccccc12	8	.	10	122*	-2	-1
COc1ccc(-c2cc(NC=O)c3ncc(-c4cccc(OC)c4)n3c2)cc1	.	17	45	8	.	-1
Cc1ccc(C(=O)Nc2ccc(NC(=O)c3ccco3)c(C)c2)cc1	-94	28	-71	-38	91*	13
Cc1nc(-c2noc(-c3ccccc3Cl)n2)c(C(F)(F)F)o1	-79	47*	-95	-83	83*	-2
Cc1cc(C)nc(CCNC(=O)C2CCC(=O)N(Cc3ccccc3F)C2)n1 (centres undefined)	-13	8	-10	-14	9	1
O=C(Nc1ccc([N+](=O)[O-])cc1)C(=O)Nc1cccc(C(=O)O)c1	.	-89	91*	101*	-101	-3
COc1ccc2oc(=O)c(C(=O)Nc3ccccc3C)cc2c1	-67	4	-56	-107	.	-1
Cc1ccc(-n2nc(-c3ccccc3)cc2Nc2ccccc2N)cc1	-11	.	-10	-12	11	-7
O=C(CSc1nnc2ccccn12)Nc1ccccc1Cl	-13	17	-9	.	15	5
CC1Sc2ccc(C(=O)Nc3ccccc3OC(F)F)cc2NC1=O (centres undefined)	-60	.	-60	-133	62	35*
CC1=NN(C(N)=S)C(=O)C1N=Nc1cccc(Cl)c1C (centres undefined)	-51	51*	-51	-53	.	7
Cc1nc2cc(NC(=O)c3ccc(Br)s3)ccc2s1	-3	70*	.	-231	6	-3
CC(C)NC(=O)N[C@@H]1CC[C@H](CCNC(=O)C2CCCC2)O[C@@H]1CO	.	1	-4	7	.	.
Cc1ccnc2ccc(-c3nc4ccccc4o3)cc12	-6	23	.	-232	8	67*
N#Cc1ccc(-c2ccc(C3[C@@H]4CN(C(=O)C5CC5)C[C@H]3N4)cc2)cc1 (some centres undefined)	.	.	-11	98*	.	.
O=C(NCCc1cccs1)c1ccc(Cl)cc1	-27	.	10	-28	24	10
COc1ccccc1-c1ccc2c(c1)O[C@H](CN(C)S(=O)(=O)c1ccc(F)cc1)[C@H](C)CN([C@H](C)CO)S2(=O)=O	.	4	18	42	.	.
C=CCn1c(C)cc(C(=O)COC(=O)c2cncc(Br)c2)c1C	-94	20	-12	-249	93*	-3
O=C(Nc1cccc(F)c1)Nc1ccc2c(c1)OCO2	-83	50*	.	-238	?	?
C(=N\Nc1nc(-c2ccccc2)cs1)/c1ccco1	-96	.	.	-106	97*	.
SMILES	TRPM1 prom inh	esBAF inh	EWS-Fli block	PAX8 reporter	MITF act	Wnt act
CC(=O)c1ccc(N=Nc2ccc(N)cc2)cc1	-18	-39	34	-43	15	34*
Cc1nc2ccc(-c3nc4ccccc4o3)cc2[nH]1	-94	-1	.	.	59	.
COc1ccccc1NC(=O)C(=O)N/N=C/c1ccc([N+](=O)[O-])s1	50	-9	-13	-2	-49	-4
O=C(COc1ccc(F)cc1)Nc1ccc2c(c1)OCCO2	-60	.	-85	-201	66	38*
CC(=O)N[C@H]1CC[C@@H](CCNC(=O)C2CCCC2)O[C@@H]1CO	.	7	0	-3	.	.
COC(=O)CN1C(=S)N(C)C(=O)C1CC(=O)Nc1ccccc1 (centres undefined)	-4	10	-5	115*	3	-2
Cc1ccc(C(=O)Nc2ccc3nc(C)sc3c2)s1	-52	58*	.	.	45	.
COc1ccc(C(=O)CCC(=O)NCCc2c[nH]c3ccccc23)cc1	4	-1	24	14	-5	1
O=C(COC(=O)c1ccc(Cl)c([N+](=O)[O-])c1)NC1CCCC1	6	-4	6	17	-4	1
Cc1ccccc1S(=O)(=O)N1CCCCN2[C@@H](CO)[C@H](c3ccc(-c4ccccc4)cc3)[C@@H]2C1	.	.	13	8	.	.
Cc1ccccc1CS(=O)(=O)c1ncc(Cl)c(C(=O)Nc2ccc(F)cc2)n1	91*	-3	56*	30	-91	0
CC(=O)N1N=C(c2ccc(Br)cc2)CC1c1ccc(Br)cc1 (centres undefined)	.	61*	-86	-89	.	-3
COC(=O)c1ccc(CSc2nc3ccccc3s2)o1	-71	47*	8	.	63	3
CCc1ccc(C(=O)COC(=O)c2cccnc2Cl)cc1	-27	0	-4	-31	23	44*
CC1=NN(C(N)=S)C(=O)C1N=Nc1ccc(Cl)cc1 (centres undefined)	-90	28	-76	-108	80	22
CCCn1cc(SCC(=O)Nc2cc(C)on2)c2ccccc21	4	-5	.	15	-7	-1
CCOc1ccc(N2CC(NS(=O)(=O)c3cccs3)CC2=O)cc1 (centres undefined)	8	7	-1	9	-2	2
CCCNC(=O)Nc1ccc2c(c1)OC[C@@H](C)N(Cc1ccc(-c3ccccn3)cc1)C[C@@H](C)[C@@H](OC)CN(C)C2=O	.	-5	-4	15	.	.
COc1ccc(C(=O)Cc2ccc(F)cc2)c(OC)c1	-70	76*	-66	-155	74	23
C[C@H](CO)N1C[C@H](C)[C@@H](CN(C)Cc2ccncc2)Oc2cc(C#CC(C)(C)O)ccc2S1(=O)=O	.	8	4	.	.	.
